# Laboratory results published in PubChem BioAssay (Tox21).
# Inconclusive results are not listed. Entries that show only a call come without a potency. Active and inactive are the calls of the source. Unless noted, calls come from the whole dose curve; as a rule, active = well fitted curve in the direction sought with a large enough effect in the repeat runs; inconclusive = weak or mixed curves; inactive = no such curve, though single readings can be large; an effect the other way counts as inactive or inconclusive.
# Tests used:
# [1] = qHTS assay to identify small molecule agonists of the RXR signaling pathway - cell viability counter screen (AID 1159529); note: nearly all actives have a fitted effect of over 50% in size; note: potency is the fitted concentration of half-maximal effect
# Method in brief: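 RXR-alpha-UAS-bla HEK 293T cells in medium with 2% charcoal-stripped FBS were preincubated 5 hr, then exposed to compounds for 16 hr at 37 C. Viability was read as CellTiter-Glo luminescence after 30 min at room temperature.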
# [2] = qHTS assay to identify small molecule antagonists of the retinoid acid receptor (RAR) signaling pathway - cell viability counter screen (AID 1159551); note: nearly all actives have a fitted effect of over 35% in size; note: potency is the fitted concentration of half-maximal effect
# Method in brief: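 C3RL4 cells were seeded overnight at 37 C, then treated with compounds plus 1 uM (final) retinol for 6 h at 37 C. Viability was read as ATP by CellTiter-Glo luminescence after 30 min at room temperature.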
# [3] = qHTS assay to identify small molecule antagonists of the retinoic acid receptor (RAR) signaling pathway (AID 1159552; note: nearly all actives have a fitted effect of over 50% in size; note: potency is the fitted concentration of half-maximal effect)
# Method in brief: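 RARE-luc C3RL4 cells; cpds + 1 uM (final) retinol, 6 hr, 37 C/5% CO2; luciferase reagent, 30 min RT, luminescence readout. Inhibitors of retinol-driven signal scored.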
# [4] = qHTS assay to identify small molecule antagonists of the estrogen related receptor (ERR) signaling pathway from Tox21 library - cell viability counter screen (AID 1224834); note: nearly all actives have a fitted effect of over 30% in size; note: potency is the fitted concentration of half-maximal effect
# Method in brief: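 ERR reporter cells were plated 6 h before compound addition, then exposed to test compounds in DMSO for 17.5 h at 37 C. Viability was read as CellTiter-Fluor fluorescence after a 30-minute incubation at 37 C.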
# [5] = target: Luciferin 4-monooxygenase (Photinus pyralis) (UniProt P08659); experiment: qHTS assay to identify small molecule inhibitors of firefly luciferase (AID 1224835); note: nearly all actives have a fitted effect of over 25% in size; note: potency is the fitted concentration of half-maximal effect
# Luciferin 4-monooxygenase (Photinus pyralis), sequence (P08659 whole entry, looked up): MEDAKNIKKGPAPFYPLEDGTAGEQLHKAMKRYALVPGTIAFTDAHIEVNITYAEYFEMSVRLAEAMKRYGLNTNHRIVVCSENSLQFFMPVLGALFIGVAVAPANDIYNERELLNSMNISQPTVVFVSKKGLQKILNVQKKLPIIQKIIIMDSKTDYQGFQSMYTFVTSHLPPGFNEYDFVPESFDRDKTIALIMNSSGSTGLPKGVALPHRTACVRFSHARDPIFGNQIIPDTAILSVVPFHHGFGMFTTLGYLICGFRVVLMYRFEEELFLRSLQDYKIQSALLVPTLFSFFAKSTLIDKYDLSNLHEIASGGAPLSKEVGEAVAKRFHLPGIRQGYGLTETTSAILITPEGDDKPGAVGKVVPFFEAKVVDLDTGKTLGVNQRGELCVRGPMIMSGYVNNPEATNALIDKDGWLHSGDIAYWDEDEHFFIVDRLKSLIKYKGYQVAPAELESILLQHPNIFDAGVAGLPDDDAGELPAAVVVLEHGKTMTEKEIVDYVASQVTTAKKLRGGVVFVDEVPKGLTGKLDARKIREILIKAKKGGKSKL
# Method in brief: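 Biochemical qHTS: compounds run as interplate titrations against purified firefly enzyme, with D-luciferin and ATP each at its KM concentration. Light output recorded by CCD imaging.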
# [6] = qHTS assay to identify small molecule agonists of the constitutive androstane receptor (CAR) signaling pathway - cell viability counter screen (AID 1224836); note: nearly all actives have a fitted effect of over 45% in size; note: potency is the fitted concentration of half-maximal effect
# Method in brief: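 HepG2 cells stably carrying hCAR and a CYP2B6-2.2kb reporter were plated 4 h, then given compounds at 15 concentrations plus PK11195 (final 0.75 uM). After 23 h at 37 C, viability was read by CellTiter-Fluor fluorescence.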
# [7] = qHTS assay to identify small molecule antagonists of the constitutive androstane receptor (CAR) signaling pathway - cell viability counter screen (AID 1224837); note: nearly all actives have a fitted effect of over 45% in size; note: potency is the fitted concentration of half-maximal effect
# Method in brief: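 HepG2 cells stably expressing hCAR and a CYP2B6-2.2kb reporter were plated and pre-incubated 4 hr at 37 C/5% CO2, then given compounds at 15 concentrations plus 50 nM CITCO (final). After 23 hr, viability was read by CellTiter-Fluor fluorescence.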
# [8] = target: Thyrotropin receptor (Homo sapiens) (UniProt P16473); experiment: qHTS assay to identify small molecule agonists of the thyroid stimulating hormone receptor (TSHR) signaling pathway (AID 1224843; calls by dose curve; note: nearly all actives have a fitted effect of over 45% in size; note: potency is the fitted concentration of half-maximal effect)
# Thyrotropin receptor (Homo sapiens), sequence (P16473 whole entry, looked up): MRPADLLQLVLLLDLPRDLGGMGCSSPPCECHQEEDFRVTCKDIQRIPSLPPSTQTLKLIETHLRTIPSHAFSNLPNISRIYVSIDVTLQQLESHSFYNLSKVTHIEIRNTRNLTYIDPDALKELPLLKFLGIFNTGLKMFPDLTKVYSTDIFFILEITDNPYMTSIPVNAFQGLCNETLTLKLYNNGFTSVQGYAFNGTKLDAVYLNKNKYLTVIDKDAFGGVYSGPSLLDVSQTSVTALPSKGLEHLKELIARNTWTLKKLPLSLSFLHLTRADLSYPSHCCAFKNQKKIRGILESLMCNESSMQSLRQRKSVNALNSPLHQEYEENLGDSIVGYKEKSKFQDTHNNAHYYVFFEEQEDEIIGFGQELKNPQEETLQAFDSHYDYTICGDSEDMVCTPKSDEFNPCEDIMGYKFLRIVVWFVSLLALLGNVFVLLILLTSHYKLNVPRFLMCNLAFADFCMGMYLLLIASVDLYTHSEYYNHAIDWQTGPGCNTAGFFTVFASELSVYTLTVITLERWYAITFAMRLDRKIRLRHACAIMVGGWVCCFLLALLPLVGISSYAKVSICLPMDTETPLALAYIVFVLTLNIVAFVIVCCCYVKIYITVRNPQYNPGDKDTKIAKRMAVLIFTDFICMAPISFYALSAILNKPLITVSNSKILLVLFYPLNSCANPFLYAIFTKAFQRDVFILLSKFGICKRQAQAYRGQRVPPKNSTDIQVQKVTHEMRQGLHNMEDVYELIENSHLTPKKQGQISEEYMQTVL
# Method in brief: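 TSHR-HEK293 cells in agonist mode, 30 min room-temperature step, then cAMP measured by competitive HTRF (cAMP-d2 with anti-cAMP cryptate) after 1 h at room temperature. Tested at 15 concentrations in triplicate.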
# [9] = target: Nuclear receptor subfamily 1 group I member 3 (Homo sapiens) (UniProt Q14994); experiment: qHTS assay to identify small molecule antagonists of the constitutive androstane receptor (CAR) signaling pathway (AID 1224838); note: nearly all actives have a fitted effect of over 40% in size; note: potency is the fitted concentration of half-maximal effect
# Nuclear receptor subfamily 1 group I member 3 (Homo sapiens), sequence (Q14994 whole entry, looked up): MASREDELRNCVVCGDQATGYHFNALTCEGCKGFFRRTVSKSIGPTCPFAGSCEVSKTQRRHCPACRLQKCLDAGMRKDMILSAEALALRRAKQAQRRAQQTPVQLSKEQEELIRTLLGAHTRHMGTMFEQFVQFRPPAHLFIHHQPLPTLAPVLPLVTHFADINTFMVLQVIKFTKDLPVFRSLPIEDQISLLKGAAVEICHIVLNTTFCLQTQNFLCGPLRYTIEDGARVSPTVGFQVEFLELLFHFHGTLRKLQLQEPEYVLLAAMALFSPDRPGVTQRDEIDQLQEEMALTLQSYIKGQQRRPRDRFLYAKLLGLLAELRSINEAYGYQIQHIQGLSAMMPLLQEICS
# Method in brief: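 HepG2 cells stably co-transfected with hCAR and a CYP2B6-2.2kb luciferase reporter were seeded 4 h before compound addition at 15 concentrations. Cells were stimulated with 50 nM CITCO (final) for 24 h at 37 C; luciferase luminescence was then read.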
# [10] = target: Nuclear receptor subfamily 1 group I member 3 (Homo sapiens) (UniProt Q14994); experiment: qHTS assay to identify small molecule agonists of the constitutive androstane receptor (CAR) signaling pathway (AID 1224839); note: nearly all actives have a fitted effect of over 15% in size; note: potency is the fitted concentration of half-maximal effect
# Method in brief: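 HepG2 cells stably expressing hCAR and a CYP2B6-2.2kb luciferase reporter were treated with compounds at 15 concentrations plus 0.75 uM PK11195 (final) for 24 h at 37 C; luminescence was read after ONE-Glo addition.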
# [11] = qHTS assay to identify small molecule antagonists of the estrogen related receptor signaling pathway with the pleiotropic PPARgamma coactivator (PGC) from Tox21 10K library - cell viability counter screen (AID 1224840; active = well fitted cell-killing curve with a large enough effect in the repeat runs, not every such curve was filed as active; note: nearly all actives have a fitted effect of over 40% in size; note: potency is the fitted concentration of half-maximal effect)
# Method in brief: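 PGC/ERR cells were seeded at 2,000 cells/well and left 6 hours at 37 C/5% CO2 before pin-tool addition of compounds in DMSO. After 17.5 hours at 37 C, CellTiter-Fluor was added and fluorescence read 30 minutes later.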
# [12] = qHTS assay to identify small molecule antagonists of the estrogen related receptor signaling pathway with the pleiotropic PPARgamma coactivator (PGC) from Tox21 10K library (AID 1224841; call rule not given here; note: actives are mostly falling curves and most rising ones were filed inactive; nearly all actives have a fitted effect of over 50% in size; note: potency is the fitted concentration of half-maximal effect)
# Method in brief: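 PGC/ERR reporter cells were seeded at 2,000 cells/well and held 6 hours at 37 C/5% CO2 before pin-tool addition of compounds in DMSO. After 18 hours at 37 C, One-Glo was added and luminescence read after 30 minutes at room temperature.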
# [13] = qHTS assay to identify small molecule agonists of the estrogen related receptor signaling pathway with the pleiotropic PPARgamma coactivator (PGC) from Tox21 10K library (AID 1224842); note: nearly all actives have a fitted effect of over 15% in size
# Method in brief: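 PGC/ERR reporter cell line, 2,000 cells per well, incubated 6 h at 37 C before 23 nL compound in DMSO was added. After 18 h at 37 C, One-Glo luminescence read following 30 min at room temperature.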
# [14] = qHTS assay to identify small molecule antagonists of the estrogen related receptor (ERR) signaling pathway - cell viability counter screen (AID 1224818);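 note: series mostly up to about 46 µM; viability measured after 17.5 h of compound exposure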
# Method in brief: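 ERR reporter cells plated 6 h at 37 C/5% CO2, then compounds in DMSO pin-transferred and incubated 17.5 h at 37 C. Viability read as CellTiter-Fluor fluorescence after 30 min at 37 C.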
# [15] = qHTS assay to identify small molecule antagonists of the estrogen related receptor (ERR) signaling pathway (AID 1224819;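 note: luminescence from an ERR-driven luciferase reporter measured with One-Glo reagent; series mostly up to about 46 µM; nearly all actives have a fitted effect of over 50% in size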)
# Method in brief: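 ERR reporter cells were plated at 2,000 cells/well and left 6 h at 37 C/5% CO2 before pin-tool transfer of compounds in DMSO. After 18 h at 37 C, One-Glo was added and luminescence was read 30 min later at room temperature.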
# [16] = qHTS assay to identify small molecule agonists of the estrogen related receptor (ERR) signaling pathway (AID 1224820)
# Method in brief: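 ERR reporter cell line (from NTP), 2,000 cells/well, incubated 6 h before compound addition, then 18 h at 37 C. Luminescence measured 30 min after One-Glo reagent at room temperature.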
# [17] = test system: estrogen-related receptor alpha (ERRalpha) with PGC-1alpha coactivator, human; experiment: qHTS assay to identify small molecule antagonists of the estrogen related receptor signaling pathway with the pleiotropic PPARgamma coactivator (PGC) (AID 1224821; calls by dose curve)
# Method in brief: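 PGC/ERR reporter cell line, plated 6 h before compound addition, then exposed 18 h at 37 °C. Luciferase activity read by luminescence 30 min after One-Glo addition; decrease indicates antagonism.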
# [18] = qHTS assay to identify small molecule antagonists of the estrogen related receptor signaling pathway with the pleiotropic PPARgamma coactivator (PGC) cell viability counter screen (AID 1224822; note: series mostly up to about 46 µM)
# Method in brief: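 PGC/ERR cells were seeded at 2,000 cells/well, rested 6 h at 37 C/5% CO2, then given compounds in DMSO by pin tool and incubated 17.5 h at 37 C. Viability came from CellTiter-Fluor fluorescence after 30 min.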
# [19] = qHTS assay to identify small molecule agonists of the estrogen related receptor signaling pathway with the pleiotropic PPARgamma coactivator (PGC) (AID 1224823)
# Method in brief: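 PGC/ERR reporter cells seeded 6 h, then exposed to compounds (23 nL in DMSO) for 18 h at 37 C. One-Glo luciferase luminescence read after 30 min at room temperature.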
SMILES,Potency [1],Potency [2],Potency [3],Potency [4],Potency [5],Potency [6],Potency [7],Potency [8],Potency [9],Potency [10],Potency [11],Potency [12],Potency [13],Potency [14],Potency [15],outcome [16],Potency [17],Potency [18],outcome [19]
CCCCN1CCCC[C@H]1C(=O)Nc1c(C)cccc1C,inactive,inactive,inactive,inactive,inactive,inactive,inactive,inactive,–,–,–,–,–,–,–,–,–,–,–
Cc1[nH]nc2c1N=C(c1ccccc1Cl)c1cc([N+](=O)[O-])ccc1N2,34.7 µM (active),43.3 µM (active),30.6 µM (active),24.3 µM (active),63.3 µM (active),27.3 µM (active),21.7 µM (active),inactive,7.7 µM (active),inactive,34.4 µM (active),–,–,–,–,–,–,–,–
Clc1ccc2cc3ccccc3cc2c1,inactive,inactive,inactive,inactive,inactive,inactive,inactive,–,inactive,54.4 µM (active),inactive,–,–,–,–,–,–,–,–
CCC(N)(CO)CO,inactive,inactive,inactive,inactive,inactive,inactive,inactive,–,inactive,inactive,inactive,inactive,inactive,–,–,–,–,–,–
NC(=O)NS(=O)(=O)c1ccc(N)cc1,inactive,inactive,inactive,–,inactive,inactive,inactive,inactive,inactive,inactive,inactive,–,–,–,–,–,–,–,–
CCOC(=O)/C=C(C)/C=C/C=C(C)/C=C/c1c(C)cc(OC)c(C)c1C,inactive,inactive,inactive,inactive,inactive,inactive,inactive,inactive,inactive,inactive,inactive,–,–,–,–,–,–,–,–
CCCCCCCCCCn1cc[n+](CCCCCCCCCC)c1C,6.93 µM (active),61.2 µM (active),24.4 µM (active),27.3 µM (active),–,30.7 µM (active),54.5 µM (active),–,30.7 µM (active),inactive,27.3 µM (active),27.3 µM (active),inactive,–,–,–,–,–,–
CC(=O)OCC(C)OC(C)=O (configuration not stated),inactive,inactive,inactive,inactive,inactive,inactive,inactive,inactive,–,–,inactive,–,–,–,–,–,–,–,–
O=c1[nH]cnc2nc[nH]c12,inactive,inactive,inactive,inactive,inactive,inactive,inactive,inactive,inactive,inactive,inactive,–,inactive,–,–,–,–,–,–
O=c1cccccc1O,inactive,inactive,inactive,–,inactive,inactive,inactive,inactive,inactive,inactive,inactive,–,–,–,–,–,–,–,–
CC[C@H]1O[C@]2(CC[C@@H]1C)C[C@@H]1C[C@@H](C/C=C(\C)C[C@@H](C)/C=C/C=C3\CO[C@@H]4[C@H](O)C(C)=C[C@@H](C(=O)O1)[C@]34O)O2,19.3 µM (active),68 µM (active),42.9 µM (active),60.6 µM (active),inactive,68 µM (active),60.6 µM (active),inactive,–,inactive,60.6 µM (active),19.2 µM (active),inactive,–,–,–,–,–,–
CNc1ccc(O)cc1,34.6 µM (active),27.3 µM (active),27.3 µM (active),43.2 µM (active),39.8 µM (active),–,–,–,–,–,48.5 µM (active),–,inactive,–,–,–,–,–,–
Cc1cccc2c1cc1ccc3cccc4ccc2c1c34,inactive,inactive,inactive,inactive,inactive,–,–,–,inactive,15.7 µM (active),inactive,–,inactive,–,–,–,–,–,–
CCCN(CCC)c1c([N+](=O)[O-])cc(C(F)(F)F)c(N)c1[N+](=O)[O-],13.8 µM (active),60.9 µM (active),30.5 µM (active),48.4 µM (active),inactive,–,68.4 µM (active),6.09 µM (active),–,13.6 µM (active),43.1 µM (active),38.5 µM (active),–,–,–,–,–,–,–
CN(C)[C@@H]1C(=O)C(C(N)=O)=C(O)[C@@]2(O)C(=O)C3=C(O)c4c(O)cccc4C[C@H]3C[C@@H]12,inactive,inactive,inactive,inactive,inactive,inactive,inactive,inactive,inactive,inactive,–,–,inactive,–,–,–,–,–,–
[Cl][Bi]([Cl])([c]1ccccc1)([c]1ccccc1)[c]1ccccc1,2.74 µM (active),54.2 µM (active),3.83 µM (active),–,12.6 µM (active),21.6 µM (active),19.2 µM (active),2.16 µM (active),12.1 µM (active),inactive,6.08 µM (active),–,–,–,–,–,–,–,–
CCc1cc(Cc2cc(CC)c(N)c(CC)c2)cc(CC)c1N,38.9 µM (active),inactive,inactive,–,inactive,inactive,inactive,–,inactive,4.86 µM (active),–,21.7 µM (active),inactive,–,–,–,–,–,–
Nc1cc(C(F)(F)F)ccc1S,8.49 µM (active),inactive,6.68 µM (active),–,–,inactive,inactive,–,–,inactive,inactive,29.8 µM (active),inactive,–,–,–,–,–,–
CCCCC(CC)COC(=O)c1ccccc1C(=O)O (configuration not stated),inactive,inactive,–,inactive,inactive,inactive,inactive,–,–,inactive,inactive,–,inactive,inactive,inactive,inactive,inactive,inactive,inactive
